Measurements taken from article PMC5540273 (PLoS ONE, 2017).

System: T1, MLCK
T1 construct: gene MYLK3
Settings: concentration: 1 μM, replicates: in singlicate; n = 1
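Further: KINOMEscan kinase panel screen.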

Structure (SMILES)	%Inh [%]
Cc1c(Cn2ccn3c(=O)cc(N4CCOCC4)nc23)cccc1C(F)(F)F [GSK2289044]	7
Cc1cccc(-c2nc(Nc3ccc4[nH]ncc4c3)c3ccccc3n2)n1 [GW857175]	0
COc1cc2nccc(Nc3ccc(NC(=O)c4ccc(C)cc4)c(O)c3)c2cc1OC.Cl [GW440132]	0
Cn1ccc2ncnc(Oc3cccc(C(=O)Nc4ccccc4)c3)c21	13
Cc1csc(-c2nc(Nc3ccncc3)c3ccccc3n2)n1 [GW869640]	2
Clc1cc(Cl)cc(Nc2ccnc(Nc3cc(Cl)cc(Cl)c3)n2)c1 [GSK175726]	0
Cl.c1ccc(-c2n[nH]cc2-c2ccnc(-c3ccc(CN4CCOCC4)cc3)c2)nc1 [GW776245]	0
O=C(O)COc1ncnc2cc(-c3ccc4[nH]ncc4c3)sc12	1
CC(C)(C)c1ccc(C(=O)Nc2cn3cc(-c4cccnc4)ccc3n2)cc1	41
COc1ccc(C2=C(Nc3cccc(C(=O)O)c3)C(=O)NC2=O)cc1 [SB-390765]	27
Cc1cccc(-c2nc(Nc3cccc(C(N)=O)c3)c3ccccc3n2)n1 [GW876019]	0
O=C(Nc1n[nH]c2cc(-c3cccc(F)c3F)ccc12)C1CC1 [SB-733894]	18
CC(C)(C)c1ccc(C(=O)Nc2cn3cc(Cl)ccc3n2)cc1	54
CC1=C(C(=O)Nc2cc3cn[nH]c3cc2F)C(c2ccc(C(F)(F)F)cc2)CC(=O)N1 (stereo not shown) [GSK429286]	17
Fc1cc(Cl)ccc1Nc1ccnc2cc(-c3ccc(CN4CCCCC4)o3)ccc12 [GW560116]	0
O=C(Nc1n[nH]c2nc(-c3nccs3)c(Br)cc12)C1CCCC1 [SB-742609]	39
COc1cccc(NC(=O)NC2CCN(c3ccnc(Nc4ccc(F)cc4)n3)C2)c1 (stereo not shown) [GSK1379721]	0
Cc1cc(NCC(c2ccccc2)c2ccccc2)nc(NCc2ccc(C(F)(F)F)cc2)n1 [GW497681]	3

Structure (SMILES)	%Inh [%]
COC(=O)c1c(-c2ccccc2)c2cc(OC)ccc2c(=O)n1Cc1ccccc1	3
Cn1cncc1-c1ccc2ncnc(Nc3ccc(OCc4ccccc4)cc3)c2c1 [GW320571]	7
Cc1ccc(NC(=O)Nc2cc(C(C)(C)C)nn2-c2ccccc2)cc1 [GSK1014915]	2
O=C(Nc1n[nH]c2nc(-c3nccs3)c(Br)cc12)C1CC1 [SB-742251]	48
O=C1NC(=O)C(N2CCc3ccccc32)=C1c1ccccc1Cl [SB-373598]	18
Cl.Oc1ccc(-c2nc(-c3ccccc3)[nH]c2-c2ccncc2)cc1 [SB-428218]	14
Fc1cccc(COc2nnc(-c3ccc4c(c3)CCO4)o2)c1	7
CS(=O)(=O)c1ccc(-c2c(-c3ncn[nH]3)sc(N3CCOCC3)c2C#N)cc1	13
Cc1ccc(NC(=O)Nc2cccc(Cl)c2)cc1-c1ccc(C(=O)Nc2ccncc2)cc1 [GSK1398468]	0
Cc1cccc(-c2nc(Nc3ccncc3)c3ccccc3n2)n1 [GW855857]	0
Cc1cccc(-c2nc(-c3ccc(S(C)(=O)=O)cc3)sc2-c2ccnc(NCCc3ccccc3)c2)c1	0
Cc1nnc(-c2ccc3occ(-c4ccc(S(C)=O)cc4)c3c2)[nH]1 (stereo not shown)	8
COc1ccc2nc(-c3cccc(C)n3)nc(Nc3ccncc3)c2c1 [GSK204919]	0
O=c1cc(N2CCOCC2)nc2n(Cc3cccc(Cl)c3Cl)ccn12 [GSK2286295]	16
COc1ccc(CNC(=O)NC2CCN(c3ccnc(Nc4cc(OC)c(OC)c(OC)c4)n3)C2)cc1 (stereo not shown) [GSK1379748]	0
Cn1ccc2ncnc(Oc3ccc(NC(=O)Nc4ccccc4)cc3)c21	0
CCn1c(-c2ccccn2)nc2cnccc21 [SB-736398]	0

System: T2, MLK1
T2 construct: gene MAP3K9
Settings: concentration: 1 μM, replicates: in singlicate; n = 1

Structure (SMILES)	%Inh [%]
Cc1c(Cn2ccn3c(=O)cc(N4CCOCC4)nc23)cccc1C(F)(F)F [GSK2289044]	0
Cc1cccc(-c2nc(Nc3ccc4[nH]ncc4c3)c3ccccc3n2)n1 [GW857175]	2
COc1cc2nccc(Nc3ccc(NC(=O)c4ccc(C)cc4)c(O)c3)c2cc1OC.Cl [GW440132]	0
Cn1ccc2ncnc(Oc3cccc(C(=O)Nc4ccccc4)c3)c21	0
Cc1csc(-c2nc(Nc3ccncc3)c3ccccc3n2)n1 [GW869640]	8
Clc1cc(Cl)cc(Nc2ccnc(Nc3cc(Cl)cc(Cl)c3)n2)c1 [GSK175726]	0
Cl.c1ccc(-c2n[nH]cc2-c2ccnc(-c3ccc(CN4CCOCC4)cc3)c2)nc1 [GW776245]	13
O=C(O)COc1ncnc2cc(-c3ccc4[nH]ncc4c3)sc12	10
CC(C)(C)c1ccc(C(=O)Nc2cn3cc(-c4cccnc4)ccc3n2)cc1	12
COc1ccc(C2=C(Nc3cccc(C(=O)O)c3)C(=O)NC2=O)cc1 [SB-390765]	0
Cc1cccc(-c2nc(Nc3cccc(C(N)=O)c3)c3ccccc3n2)n1 [GW876019]	4
O=C(Nc1n[nH]c2cc(-c3cccc(F)c3F)ccc12)C1CC1 [SB-733894]	0
CC(C)(C)c1ccc(C(=O)Nc2cn3cc(Cl)ccc3n2)cc1	0
CC1=C(C(=O)Nc2cc3cn[nH]c3cc2F)C(c2ccc(C(F)(F)F)cc2)CC(=O)N1 (stereo not shown) [GSK429286]	0
Fc1cc(Cl)ccc1Nc1ccnc2cc(-c3ccc(CN4CCCCC4)o3)ccc12 [GW560116]	0
O=C(Nc1n[nH]c2nc(-c3nccs3)c(Br)cc12)C1CCCC1 [SB-742609]	9
COc1cccc(NC(=O)NC2CCN(c3ccnc(Nc4ccc(F)cc4)n3)C2)c1 (stereo not shown) [GSK1379721]	0
Cc1cc(NCC(c2ccccc2)c2ccccc2)nc(NCc2ccc(C(F)(F)F)cc2)n1 [GW497681]	0

Structure (SMILES)	%Inh [%]
COC(=O)c1c(-c2ccccc2)c2cc(OC)ccc2c(=O)n1Cc1ccccc1	0
Cn1cncc1-c1ccc2ncnc(Nc3ccc(OCc4ccccc4)cc3)c2c1 [GW320571]	8
Cc1ccc(NC(=O)Nc2cc(C(C)(C)C)nn2-c2ccccc2)cc1 [GSK1014915]	0
O=C(Nc1n[nH]c2nc(-c3nccs3)c(Br)cc12)C1CC1 [SB-742251]	0
O=C1NC(=O)C(N2CCc3ccccc32)=C1c1ccccc1Cl [SB-373598]	14
Cl.Oc1ccc(-c2nc(-c3ccccc3)[nH]c2-c2ccncc2)cc1 [SB-428218]	0
Fc1cccc(COc2nnc(-c3ccc4c(c3)CCO4)o2)c1	0
CS(=O)(=O)c1ccc(-c2c(-c3ncn[nH]3)sc(N3CCOCC3)c2C#N)cc1	0
Cc1ccc(NC(=O)Nc2cccc(Cl)c2)cc1-c1ccc(C(=O)Nc2ccncc2)cc1 [GSK1398468]	0
Cc1cccc(-c2nc(Nc3ccncc3)c3ccccc3n2)n1 [GW855857]	11
Cc1cccc(-c2nc(-c3ccc(S(C)(=O)=O)cc3)sc2-c2ccnc(NCCc3ccccc3)c2)c1	0
Cc1nnc(-c2ccc3occ(-c4ccc(S(C)=O)cc4)c3c2)[nH]1 (stereo not shown)	6
COc1ccc2nc(-c3cccc(C)n3)nc(Nc3ccncc3)c2c1 [GSK204919]	0
O=c1cc(N2CCOCC2)nc2n(Cc3cccc(Cl)c3Cl)ccn12 [GSK2286295]	0
COc1ccc(CNC(=O)NC2CCN(c3ccnc(Nc4cc(OC)c(OC)c(OC)c4)n3)C2)cc1 (stereo not shown) [GSK1379748]	0
Cn1ccc2ncnc(Oc3ccc(NC(=O)Nc4ccccc4)cc3)c21	0
CCn1c(-c2ccccn2)nc2cnccc21 [SB-736398]	12
